# Bioassay records: PubChem, several laboratories
# BoNT F protease = BoNT/F light chain protease inhibitors, primary screen, biochemical, flow cytometry, MLPCN library. Botulinum neurotoxin type F light chain protease (Clostridium botulinum). Multiplex microsphere protease cleavage assay. inhibition, % at 10 µM. 0.22% of 360,000 active. AID 588497, 2011; in the data active = inhibition above about 35%, passing the limit was not always enough; inconclusive = no clear call, values can overlap the other calls
# VHR inh abs = VHR1 phosphatase inhibitors, primary screen, biochemical, absorbance, uHTS; recombinant VHR phosphatase, pNPP absorbance; 0.52% of 290,000 active; inhibition, % at 13.3 µM; Dual specificity protein phosphatase 3 (Homo sapiens), P51452; AID 1654, 2009; in the data active = inhibition above about 50%
# Target sequence (P51452 whole entry, looked up): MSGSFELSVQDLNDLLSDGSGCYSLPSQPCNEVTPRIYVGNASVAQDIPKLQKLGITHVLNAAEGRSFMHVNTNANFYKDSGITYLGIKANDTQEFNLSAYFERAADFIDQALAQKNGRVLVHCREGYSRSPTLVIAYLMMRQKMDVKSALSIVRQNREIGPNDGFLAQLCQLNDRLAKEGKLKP
# MazF activator = activators of E. coli MazEF toxin-antitoxin RNase, primary screen, biochemical, fluorescence, uHTS | Endoribonuclease toxin MazF (Escherichia coli (strain K12)), P0AE70 | FAM/BHQ RNA-DNA oligo cleavage fluorescence, 5 h | activation, % at 20 µM | 0.32% of 350,000 active | AID 504720, 2011; in the data active = activation above about 50%
# Target sequence (P0AE70 whole entry, looked up): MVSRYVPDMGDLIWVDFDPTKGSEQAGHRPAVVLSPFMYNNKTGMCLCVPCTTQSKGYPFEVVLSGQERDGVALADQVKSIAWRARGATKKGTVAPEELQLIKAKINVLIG
# BoNT A protease = BoNT/A light chain protease inhibitors, primary screen, biochemical, flow cytometry, MLPCN library. 0.17% of 360,000 active. inhibition, % at 10 µM. Botulinum neurotoxin type A light chain protease (Clostridium botulinum A str. ATCC 3502). multiplex microsphere protease substrate cleavage
# Anthrax LF prot = Bacillus anthracis LF protease inhibitors, primary screen, biochemical, multiplex microsphere, MLPCN library | 0.12% of 360,000 active | Lethal factor (Bacillus anthracis), P15917 | inhibition, % at 10 µM | AID 588501, 2011 | multiplex microsphere protease cleavage assay
# Bead autofluor = compound fluorescence in toxin protease inhibitor counterscreen. compound autofluorescence counterscreen, microsphere flow cytometry; hits give high values. fluorescence intensity (concentration not given with the values). 3.1% of 360,000 active. AID 624483; in the data active = fluorescence intensity above about 16000; inconclusive = no clear call, values can overlap the other calls
# Numbers stand for hits; – = inactive; ? = inconclusive; · = not tested or not shown; + = active, no number; ! = not confirmed by another sample. Most compounds without a hit are left out; they make up all but 4% or so of the library. Cut-off read from the data, not from the text of the source, unless noted: active = inhibition above about 30%; inconclusive = no clear call, values can overlap the other calls; inactive = below that.
SMILES,BoNT F protease,VHR inh abs,MazF activator,BoNT A protease,Anthrax LF prot,Bead autofluor
Cc1cnn(-c2nc(-c3cccs3)cc(C(F)(F)F)n2)c1,–,–,–,–,–,23064
CCOC(=O)C(Cc1ccccc1)(NC(C)=O)C(=O)OCC,–,–,–,–,–,–
Cc1cccc(C)c1OCc1nnc(SCC(=O)Nc2ccc(N3CCOCC3)cc2)o1,–,54.4,–,–,–,–
CC(C)(C)c1ccc(Cn2nnc3c(=O)[nH]c(C4CCN(C(=O)Cc5cccs5)CC4)nc32)cc1,–,–,–,–,–,20958
CN1CCc2c(sc3nc(SCC(N)=O)n(-c4ccccc4)c(=O)c23)C1,–,–,–,–,–,?
CC(C)OC(=O)CSc1nnc(Cc2ccccc2)n1Cc1ccco1,–,–,–,–,–,19241
O=C(COc1ccc2ccc(=O)oc2c1)Nc1ccc(CCO)cc1,–,–,–,–,–,–
O=[N+]([O-])c1ccc(Cl)c(/C=N/N2CCN(Cc3ccccc3)CC2)c1,–,–,–,–,–,21691
CCCOc1ccc(OCCNC2CCCC2)cc1,–,–,–,–,–,20118
COc1ccc(NC(=O)c2ccccc2NC(=O)c2ccccc2)cc1,–,–,–,–,–,–
N#Cc1c(N)[nH]c(=S)c(C#N)c1-c1ccccc1,–,–,–,–,–,20825
Cc1ccccc1Cn1ccc(-c2ccc(Cl)cc2)c(C#N)c1=O,–,–,–,–,–,23457
CC(C)(C)c1ccc(C(=O)N2CCN(C(=O)c3cccs3)CC2)cc1,–,·,–,–,–,–
COc1ccc2[nH]c3c(=O)n(CCCCC(=O)N4CCC(C(N)=O)CC4)c(=S)[nH]c3c2c1,–,–,–,?,–,20373
COc1ccc(CNC(=O)C(C)N2C(=O)NC(c3ccccc3)(c3ccccc3)C2=O)cc1 (centres undefined),–,·,–,–,–,–
CC(C)Nc1nc(NCCOc2ccccc2Cl)c2sc(-c3ccccc3)cc2n1,–,·,·,–,–,–
CCN(CC)S(=O)(=O)c1cccc(-c2nnc(SCC(=O)NC3CCCC3)n2N)c1,–,–,–,–,–,20557
O=C(c1cccn2c(=O)c3ccccc3nc12)N1CCC2(CC1)OCCO2,–,–,–,–,–,22328
CCN1CCN(C(c2cc(OC)ccc2OC)c2nnnn2Cc2ccccc2)CC1 (centres undefined),?,–,–,–,–,–
COc1ccc(-c2cc(C)no2)cc1S(=O)(=O)N1CCOc2ccc(C)cc21,–,–,76.2,–,–,–
Cc1cc(-c2ccccc2)c2c3c(c(-c4ccccc4)n2n1)c(=O)n(C)c(=O)n3C,–,–,+,–,–,–
O=C(Cc1cccs1)Nc1nc2c(s1)CCCC2,–,–,–,–,–,17280
COCCOC(=O)c1c(C)n(C)c2ccc(OC(=O)c3ccccc3OC)cc12,–,–,–,–,–,–
C=CCn1c(SCCN2CCOCC2)nc2c1c(=O)[nH]c(=O)n2C,–,–,–,–,–,–
CC(=O)N(Nc1ccccc1)c1ccccc1,35,·,–,–,–,–
SMILES,BoNT F protease,VHR inh abs,MazF activator,BoNT A protease,Anthrax LF prot,Bead autofluor
O=C(CCCCn1ccc(=O)[nH]c1=O)Nc1ccc(C(=O)O)c(O)c1,–,·,–,–,–,–
COc1cc(OC)c(-c2cc(C(=O)O)ccc2OC)c(OC)c1,–,–,+,–,–,–
COc1ccc(-c2ccc(S(=O)(=O)N3CCCC3)cc2)cc1,–,–,–,–,–,–
O=S1(=O)N=C(Nc2ccc(N3CCOCC3)cc2)c2ccccc21,–,–,–,–,–,–
CNc1c([N+](=O)[O-])cnn1-c1ccc(C)cc1,–,–,–,–,–,23938
Cc1ccc(-c2nnc3c4ccccc4c(C)nn23)cc1S(=O)(=O)N1CCN(CCO)CC1,–,–,–,–,–,–
COc1ccc(S(=O)(=O)N(C)CC(=O)N2CCCCC2)cc1Cl,–,–,–,–,–,–
Cc1cccc(NC(=O)c2cc(NC(=O)CCCC(=O)O)ccc2Cl)n1,–,–,–,–,–,23857
O=C(Nc1cccc2c1CCCC2)c1ccc(Br)o1,–,–,–,–,–,?
Cc1ccc(NC(=O)Cn2nnc(C(=O)NCc3ccc4c(c3)OCO4)c2N)cc1,–,–,–,–,–,–
NS(=O)(=O)c1ccc(NNC(=O)c2ccccc2C(=O)O)cc1,·,–,–,·,·,·
COc1ccccc1CNC(=O)c1cc(C)nc2ccccc12,–,–,–,–,–,–
Cn1c(Sc2ccc([N+](=O)[O-])cc2C(F)(F)F)nnc1-c1ccccc1,–,–,–,–,–,–
CC(=O)c1ccccc1NCC(=O)Nc1ccc(C)cc1,–,–,–,–,–,–
CC12CCC(C(=O)Nc3ccc4c(c3)OCCO4)(OC1=O)C2(C)C (centres undefined),–,–,–,–,–,23818
CC(C)(C)c1ccc(NC(=S)NCCc2ccccn2)cc1,–,–,–,–,–,–
Cc1c(C)c2cc(Cl)c(O)c(CN3CCCC(C)C3)c2oc1=O (centres undefined),–,–,–,–,–,22975
Cc1ccc(S(=O)(=O)NC(=O)Nc2ccc(F)cc2)cc1,–,–,–,–,–,16339
Cn1nccc1C(=O)Nc1cccc(C(F)(F)F)c1,–,–,–,–,–,–
CCNc1nc(NCC)nc(-n2nc(C)cc2C)n1,–,–,–,–,–,–
CCCOc1ccc(C(CC(=O)O)NS(=O)(=O)c2ccc(NC(C)=O)cc2)cc1 (centres undefined),–,–,–,–,–,–
CCOc1ccccc1CN1CCNC(=O)C1CC(=O)NC1CCCCC1 (centres undefined),–,51,–,–,–,–
O=C(O)CCCNS(=O)(=O)c1ccc(F)cc1,–,–,–,–,–,24742
CC12CCC(C(=O)Nc3ccccc3)(C/C1=N\O)C2(C)C (centres undefined),–,–,–,–,–,16758
CCNC(=O)NC(=O)C(C)OC(=O)c1oc2ccc(OC)cc2c1C (centres undefined),–,–,–,–,–,21371
O=C(NC1(C(F)(F)F)NC(=O)N(Cc2ccco2)C1=O)c1cccnc1 (centres undefined),–,–,–,–,–,–
O=C(NCCc1ccccc1)C1CCCN1C(=O)Nc1ccc(Cl)cc1 (centres undefined),–,53,–,–,–,–
